Here are results for 27 molecules from PubChem BioAssay (EPA / NIEHS).

For assay [1], the target named is Norway rat Vesicular Monoamine Transporter (VMAT2), neurotransmitter transporter, Slc18a2 (gene 25549) (UniProt Q01827). Put plainly: NVS_TR_rVMAT2: NovaScreen (NVS) Transporter Assay for Norway rat Vesicular Monoamine Transporter (VMAT2), neurotransmitter transporter (AID 2283376).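 Also: actives lower the bound radioligand signal below the DMSO level.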 An outline of the steps: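 Tissue: rat forebrain extract. Format: competitive radioligand binding, cell-free. Timepoint: 1 h. Readout: filter radiodetection/scintillation. Screen: 25 uM in duplicate, then concentration series for actives. Baseline: DMSO.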
Chain of Norway rat Vesicular Monoamine Transporter (VMAT2), neurotransmitter transporter, Slc18a2 (gene 25549) (Q01827 whole entry, looked up): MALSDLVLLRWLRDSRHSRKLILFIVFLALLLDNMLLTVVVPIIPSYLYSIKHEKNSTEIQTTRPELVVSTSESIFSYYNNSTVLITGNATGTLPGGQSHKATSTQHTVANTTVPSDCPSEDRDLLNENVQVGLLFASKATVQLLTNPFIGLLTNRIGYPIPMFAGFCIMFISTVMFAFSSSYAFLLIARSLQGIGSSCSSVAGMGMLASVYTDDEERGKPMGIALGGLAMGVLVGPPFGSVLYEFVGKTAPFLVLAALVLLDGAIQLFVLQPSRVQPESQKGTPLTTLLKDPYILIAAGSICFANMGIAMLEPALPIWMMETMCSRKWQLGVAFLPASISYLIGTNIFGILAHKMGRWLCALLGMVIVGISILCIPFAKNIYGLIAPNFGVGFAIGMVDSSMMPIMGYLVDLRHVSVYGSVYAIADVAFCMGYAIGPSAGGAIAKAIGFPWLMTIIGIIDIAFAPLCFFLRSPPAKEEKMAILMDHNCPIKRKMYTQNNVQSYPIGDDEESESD

The nature of assay [2]: TOX21_p53_BLA_p2_viability: Viability Assessment in the Tox21 HCT-116 p53 Agonism Beta-lactamase Assay, Phase 2 (AID 2283591).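 Also: actives lower the ATP signal meaning cytotoxicity.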 In outline: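 Cytotoxicity readout: CellTiter-Glo ATP luminescence, 30 min at room temperature, after the beta-lactamase read. Cells were HCT116 exposed 16 h at 37C to compounds pin-transferred at 217-fold dilution from DMSO stocks.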
Assay [3] addresses Cellular tumor antigen p53 (Homo sapiens) (UniProt P04637). In words: TOX21_p53_BLA_p2_ratio: Tox21 HCT-116 p53 Agonism Beta-lactamase Assay, Ratio, Phase 2 (AID 2283592). An outline of the steps: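 An inducible beta-lactamase reporter in HCT116 cells signals p53 pathway activation. After 16 h chemical exposure at 37C, cells load CCF4-AM substrate for 2 h at room temperature; activity is the cleaved/uncleaved emission ratio relative to DMSO.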

Assay [4] can be described thus: TOX21_p53_BLA_p3_viability: Viability Assessment in the Tox21 HCT-116 p53 Agonism Beta-lactamase Assay, Phase 3 (AID 2283593).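 Also: cells exposed to compound for 16 h before reading.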 In outline: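 Cellular ATP was quantified by CellTiter-Glo luminescence, read after 30 min at room temperature. Beforehand, HCT116 cells (4000/well) received compound 5 h post-seeding, 217-fold diluted from DMSO, then incubated 16 h at 37C.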

Assay [5] addresses Cellular tumor antigen p53 (Homo sapiens) (UniProt P04637). Put plainly: TOX21_p53_BLA_p3_ratio: Tox21 HCT-116 p53 Agonism Beta-lactamase Assay, Ratio, Phase 3 (AID 2283596). An outline of the steps: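 HCT116 p53-bla cells (4000/well) given compound in DMSO (217-fold dilution) after 5 h, incubated 16 h at 37C. CCF4-AM substrate 2 h at room temperature; 460/530 nm emission ratio, gain fitted against DMSO.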

The nature of assay [6]: TOX21_p53_BLA_p4_viability: Viability Assessment in the Tox21 HCT-116 p53 Agonism Beta-lactamase Assay, Phase 4 (AID 2283597).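 Also: hits lower the luminescence signal meaning cytotoxicity.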 An outline of the steps:
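Compound exposure of HCT116 cells lasts 16 h at 37C, 5% CO2, with DMSO stocks diluted 217-fold. Cellular ATP is then quantified by CellTiter-Glo luminescence after 30 min at room temperature.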

Assay [7] has as its target Cellular tumor antigen p53 (Homo sapiens) (UniProt P04637). Put plainly: TOX21_p53_BLA_p5_ratio: Tox21 HCT-116 p53 Agonism Beta-lactamase Assay, Ratio, Phase 5 (AID 2283599). In outline: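 Beta-lactamase reporter ratio (blue 460 nm over green 530 nm, 405 nm excitation) after 2 h CCF4-AM loading, in HCT-116 cells exposed 16 h at 37 C to compounds pinned at 217-fold dilution. Increases relative to DMSO baseline scored.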

Assay [8] is described as follows: TOX21_p53_BLA_p5_viability: Viability Assessment in the Tox21 HCT-116 p53 Agonism Beta-lactamase Assay, Phase 5 (AID 2283600). An outline of the steps: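 Counter-readout for cytotoxicity: ATP-dependent luminescence from CellTiter-Glo, read in the beta-lactamase wells after 30 min at RT, following a 16 h compound exposure at 37C.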
Assay [9] deals with Cellular tumor antigen p53 (Homo sapiens) (UniProt P04637). Put plainly: TOX21_p53_BLA_p4_ratio: Tox21 HCT-116 p53 Agonism Beta-lactamase Assay, Ratio, Phase 4 (AID 2283601). In outline:
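Signal is the blue/green (460nm/530nm) ratio of cleaved versus uncleaved CCF4-AM substrate, read after 2 h substrate loading. Cells were HCT116 carrying the p53-responsive beta-lactamase reporter, dosed 16 h at 37C, 5% CO2; CellTiter-Glo measured in parallel.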

Several values for one entry are separate records, joined by “and”; a condition that tells them apart may be missing. Equal values may be shown once. Inconclusive results are not listed. A structure can be active in one record and inactive in another. Activity calls are given as the source filed them. The calls were made as follows: active = hit-call score of the fitted dose curve at least 0.9, where 1 is the maximum; inconclusive = response in the unintended direction; inactive = score below 0.9.

Chain of Cellular tumor antigen p53 (Homo sapiens) (P04637 whole entry, looked up): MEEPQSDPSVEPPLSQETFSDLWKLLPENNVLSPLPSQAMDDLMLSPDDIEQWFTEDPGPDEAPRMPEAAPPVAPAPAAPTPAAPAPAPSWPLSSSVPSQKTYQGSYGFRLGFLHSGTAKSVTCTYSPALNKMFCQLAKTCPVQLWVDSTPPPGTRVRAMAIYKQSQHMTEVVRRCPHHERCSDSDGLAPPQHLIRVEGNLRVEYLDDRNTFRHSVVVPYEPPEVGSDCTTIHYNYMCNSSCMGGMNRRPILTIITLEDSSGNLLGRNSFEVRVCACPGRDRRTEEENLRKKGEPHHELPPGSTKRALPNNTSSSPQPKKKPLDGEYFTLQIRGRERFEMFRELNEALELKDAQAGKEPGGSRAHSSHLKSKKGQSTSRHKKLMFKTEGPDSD

For `Cc1cc(CCC(=O)OCCOCCOCCOC(=O)CCc2cc(C)c(O)c(C(C)(C)C)c2)cc(C(C)(C)C)c1O`, the result in assay [1] was inactive.

On to `CC(=O)C(Cl)(Cl)Cl`, for which the outcome in assay [2], in assay [4] and in assay [6] was inactive. The AC50 was 1.29 µM (active) in assay [3], 0.778 µM (active) in assay [5] and 1.52 µM (active) in assay [7].

Consider `CCCC(O)C(O)CO` (stereo not given), for which the molecule was called inactive in assay [1].

As for `CCCCCCCCCCCCCCn1cc[n+](C)c1`, the AC50 is 82.2 µM (active) and 60.1 µM (active) in [2]; 6.74 µM (active) and 2.12 µM (active) in assay [3]; 10.3 µM (active) and 77.3 µM (active) in assay [4]; 14 µM (active) and 6.93 µM (active) in assay [5]; 598 nM (active) and 40 µM (active) in assay [6]; 49.6 µM (active) and 39.7 µM (active) in [7]. Moreover, the AC50 in [8] was 86.2 µM (active) and 46.2 µM (active); in [9], 63.9 µM (active) and 63.4 µM (active). Besides, the molecule was called inactive in [2], in assay [3], in [4], in assay [5], in assay [6] and in assay [8]. The result in assay [9] was inactive.

On to `CCOC(=O)C=Cc1ccccc1`, for which, in assay [1], the molecule was called inactive.

Regarding `CC(CC(C#N)(c1ccccc1)c1ccccc1)N(C)C` (stereo not given), the call in assay [2] was inactive.

Consider `CC(C)[C@@]1(NC(=O)[C@@H]2C[C@@H]3c4cccc5[nH]cc(c45)C[C@H]3N(C)C2)O[C@@]2(O)[C@@H]3CCCN3C(=O)[C@H](Cc3ccccc3)N2C1=O`, for which the outcome in assay [2], in assay [3], in [4], in assay [5], in assay [6] and in [7] was inactive. Moreover, the result in assay [9] was inactive. The AC50 in [6] is 33.9 µM (active).

Take `CN(C)c1ccc(C(=C2C=CC(=[N+](C)C)C=C2)c2ccccc2)cc1`: the molecule was classed as inactive in assay [1].

As for `Cc1ccc(S(=O)(=O)C(I)I)cc1`, in [1], the half-maximal activity concentration (AC50) is 1.19 µM (active).

Consider `CCCCON=O`, for which the call in assay [2] and in assay [3] was inactive.

As to `CC1CCC(C(C)C)C(OC(=O)c2ccccc2N)C1` (stereo not given), the AC50 in assay [2] was 45.5 µM (active) and 38.5 µM (active); in assay [3], 76.3 µM (active); in assay [4] it was 23 µM (active); in [6] it was 45.5 µM (active) and 34.7 µM (active); in [7], 42.8 µM (active). The result in [3], in assay [5] and in assay [9] was inactive.

Turning to `N#CCBr`, the result in [2], in assay [3], in assay [4] and in assay [5] was inactive.

As to `CCCCCc1cc(O)c2c(c1)OC(C)(C)[C@@H]1CCC(C)=C[C@@H]21`, the half-maximal activity concentration (AC50) is 24.4 µM (active) in assay [2]; 41.7 µM (active) in [3]; 23.4 µM (active) in assay [4]; 40.4 µM (active) in assay [5]; 21.4 µM (active) in [6]; 43.1 µM (active) in assay [7]. The half-maximal activity concentration (AC50) in [8] was 32.8 µM (active); in assay [9], 40 µM (active).

As to `Cc1nnc2n1-c1sc(CCc3ccc(CC(C)C)cc3)cc1C(c1ccccc1Cl)=NC2C` (stereo not given), the concentration at half-maximal activity (AC50) in assay [2] is 23 µM (active); in assay [3], 31 µM (active); in assay [4], 29 µM (active); in assay [5], 27.4 µM (active); in assay [6] it was 24.8 µM (active); in assay [7] it was 39.8 µM (active). For the same molecule, the figures for the concentration at half-maximal activity (AC50) in assay [8] and in assay [9] were 23 µM (active) and 42.2 µM (active), respectively.

Take `CCCC(=O)OC(C(Cl)(Cl)Cl)P(=O)(OC)OC` (stereo not given): the call in [2], in assay [3], in assay [4], in [5], in [6] and in [7] was inactive. For the same molecule, the molecule was called inactive in [8] and in assay [9].

Take `Cc1cc(C(C)(C)c2cc(C)c(O)c(C)c2)cc(C)c1O`: the AC50 was 44.8 µM (active) in [2]; 20.7 µM (active) in [3]; 18.8 µM (active) in assay [5]; 57.2 µM (active) in [6]; 58.5 µM (active) in [7]; 83.3 µM (active) in assay [8]. The AC50 in [9] was 74.3 µM (active). Besides, in [4], the molecule was called inactive.

Turning to `CCC1(c2cnc[nH]2)Cc2ccccc2C1`, the call in assay [2], in assay [3], in assay [4], in assay [5], in assay [6] and in assay [7] was inactive. The molecule was called inactive in assay [8] and in assay [9].

As to `Clc1ccc(CSC(Cn2ccnc2)c2ccc(Cl)cc2Cl)cc1` (stereo not given), the molecule was called inactive in assay [2], in assay [4], in assay [5], in assay [6], in [7] and in assay [8]. Also, the AC50 in [3] was 17.7 µM (active).

Take `C=CC(=O)OCCN(C)C`: the result in assay [2], in assay [3], in assay [4], in [5], in [6] and in assay [7] was inactive. Also, the result in assay [8] was inactive.

`OCC(Cl)CCl` (stereo not given): the molecule was classed as inactive in assay [2], in assay [3], in assay [4], in assay [5], in [6] and in assay [7]. In [8], the call was inactive.

Turning to `CC(=O)C(Cl)Cl`, the molecule was called inactive in [2], in [3], in assay [4], in assay [5], in [6] and in [7]. For the same molecule, the call in assay [8] and in assay [9] was inactive.

Take `ClC(Cl)(Cl)Br`: the molecule was called inactive in assay [2], in assay [3], in [4], in assay [5], in assay [6] and in [7]. Besides, the outcome in [8] and in assay [9] was inactive.

In the case of `N=C(N)[Se]`, the call in assay [2], in assay [3], in assay [4], in [5], in assay [6] and in assay [7] was inactive. Further, the molecule was called inactive in [8] and in [9].

For the molecule `O=C(O)/C=C\C(=O)O`, the molecule was called inactive in assay [2], in assay [3], in assay [4], in assay [5], in assay [6] and in assay [7]. The result in assay [8] and in assay [9] was inactive.

On to `O=P1(N(CCCl)CCCl)NC(OO)CCO1` (stereo not given), for which the molecule was called inactive in assay [2], in [3], in assay [4], in assay [5], in assay [6] and in assay [7]. The outcome in [8] and in assay [9] was inactive.

In the case of `CC(Cl)C(=O)O` (stereo not given), the molecule was called inactive in assay [2], in [3], in assay [4], in assay [5], in [6] and in assay [7]. In addition, the outcome in assay [8] was inactive.

Take `COC(=O)[C@]12CCC(C)(C)C[C@H]1[C@H]1C(=O)C=C3[C@@]4(C)C=C(C#N)C(=O)C(C)(C)[C@@H]4CC[C@@]3(C)[C@]1(C)CC2`: the half-maximal activity concentration (AC50) in assay [2] is 1.83 µM (active); in assay [3], 29.2 µM (active); in [4], 1.37 µM (active); in assay [5] it was 15.3 µM (active); in assay [6] it was 1.99 µM (active); in assay [7], 31.7 µM (active). Besides, the results for the AC50 in assay [8] and in assay [9] were 2.57 µM (active) and 7.4 µM (active), respectively.

One may read the AC50 as the midpoint of the concentration-response curve, whichever way the signal moves.
